Eight molecules from PubChem BioAssay (NCI) can be followed below.

Compounds without any hit were thinned out: in the full panel of roughly 83,000, 20% have a hit.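 Testing used 96-well plates and a 48-hour single-concentration exposure. Example: -40 means 40% of the starting cells died.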 Values without a mark were called inactive. Active and inactive are the calls of the source. How the source made its calls: active means growth percent below 10; inactive means the rest.

Test systems include SK-MEL-2 melanoma; EKVX NSCLC; SN12C renal; UO-31 renal; TK-10 renal; ACHN renal; CAKI-1 renal; A498 renal; CCRF-CEM leukemia; MOLT-4 leukemia; RPMI-8226 leukemia; OVCAR-8 ovarian; OVCAR-5 ovarian; OVCAR-4 ovarian; SK-OV-3 ovarian; IGROV1 ovarian; OVCAR-3 ovarian; HS 578T breast; NCI/ADR-RES ovarian; SR leukemia.
Common to all, as to assay: NCI-60 one-dose screen, 48 h (100 = growth as untreated, 0 = no growth, -100 = all killed)
What all share (settings): 10 µM unless noted

As to `O=C(/C=C/c1ccco1)c1ccccc1O`, the growth with SK-MEL-2 melanoma is 108%; in the assay on EKVX NSCLC, 104%; with SN12C renal it was 102%; with UO-31 renal, 87.5%; in the assay with TK-10 renal, 122%; in the assay on ACHN renal, 102%. Moreover, the growth in the assay on CAKI-1 renal is 99.3%; in the assay with A498 renal, 106%; with CCRF-CEM leukemia, 76.5%; in the assay on MOLT-4 leukemia, 118%; with RPMI-8226 leukemia, 92.4%; with OVCAR-8 ovarian, 104%. Moreover, the growth is 101% in the assay on OVCAR-5 ovarian; 106% in the assay on OVCAR-4 ovarian; 115% in the assay on SK-OV-3 ovarian; 104% with IGROV1 ovarian; 97% in the assay with OVCAR-3 ovarian; 120% in the assay on HS 578T breast. In the assay with NCI/ADR-RES ovarian, the growth was 97.7%.

For the molecule `NC(N)=N/N=C/c1ccc(Cl)cc1`, the growth was 95.9% in the assay with SK-MEL-2 melanoma; 64.2% in the assay on EKVX NSCLC; 94.9% with SN12C renal; 73.3% in the assay with UO-31 renal; 84.9% in the assay on TK-10 renal; 91.8% in the assay with ACHN renal. The growth in the assay on CAKI-1 renal was 34%; in the assay on A498 renal, 68.2%; with CCRF-CEM leukemia it was 71%; with MOLT-4 leukemia, 53.9%; with OVCAR-8 ovarian, 88.3%; with OVCAR-5 ovarian, 89.6%. Besides, the growth in the assay with SK-OV-3 ovarian was 76.5%; in the assay with OVCAR-3 ovarian it was 56.8%; with HS 578T breast, 75.4%; in the assay on NCI/ADR-RES ovarian, 79.9%.

Regarding `N/C(=C\C(=O)n1nc(-c2ccccc2)cc1N)c1ccccc1`, the growth in the assay on SK-MEL-2 melanoma is -16.7% (active); with EKVX NSCLC, 69.5%; with SN12C renal, 62.1%; in the assay on UO-31 renal it was 38.2%; with TK-10 renal, 101%; in the assay with ACHN renal, 63.7%. The growth was 65.3% with CAKI-1 renal; 67.8% in the assay with A498 renal; 40.1% in the assay on CCRF-CEM leukemia; 43% in the assay with MOLT-4 leukemia; 42.8% with RPMI-8226 leukemia; 60.6% in the assay on OVCAR-8 ovarian. Further, the growth was 70.9% in the assay with OVCAR-5 ovarian; 72% in the assay on OVCAR-4 ovarian; 65.5% in the assay with SK-OV-3 ovarian; 16.5% with IGROV1 ovarian; 20.2% in the assay on OVCAR-3 ovarian; -6.87% (active) in the assay with HS 578T breast. Moreover, the growth in the assay with NCI/ADR-RES ovarian is 17%.

With `O=C1/C=C/[C@@H](O)[C@@H]2C[C@@H](O)C[C@H]2/C=C/CCC[C@H]([C@@H](O)CO)O1`, the growth was 98.4% in the assay on SK-MEL-2 melanoma; 96.6% in the assay with EKVX NSCLC; 102% in the assay with SN12C renal; 68.3% with UO-31 renal; 121% in the assay on TK-10 renal; 109% in the assay with ACHN renal. For the same molecule, the growth with CAKI-1 renal was 97.6%; in the assay on A498 renal it was 64%; in the assay on CCRF-CEM leukemia, 101%; in the assay on MOLT-4 leukemia it was 103%; in the assay with RPMI-8226 leukemia it was 112%; in the assay with OVCAR-8 ovarian, 82%. For the same molecule, the growth in the assay with OVCAR-5 ovarian is 98.5%; with OVCAR-4 ovarian it was 72.8%; with SK-OV-3 ovarian, 91.6%; in the assay on IGROV1 ovarian, 98.5%; in the assay on OVCAR-3 ovarian, 86.7%; in the assay on HS 578T breast it was 53.5%. The growth in the assay on NCI/ADR-RES ovarian was 90.1%.

Consider `O=C1C=CN2C(=O)CC=CC2[C@@H]1O` (stereo partly drawn), for which the growth in the assay on SK-MEL-2 melanoma is 113%; in the assay with EKVX NSCLC it was 121%; in the assay on SN12C renal, 106%; with UO-31 renal it was 78.2%; in the assay on TK-10 renal it was 118%; in the assay on ACHN renal, 109%. Moreover, the growth with CAKI-1 renal was 109%; in the assay on A498 renal it was 108%; in the assay with CCRF-CEM leukemia it was 96.3%; in the assay on MOLT-4 leukemia, 109%; in the assay with RPMI-8226 leukemia it was 96.4%; in the assay with OVCAR-8 ovarian, 114%. Moreover, the growth is 121% in the assay on OVCAR-5 ovarian; 110% in the assay on OVCAR-4 ovarian; 104% in the assay with SK-OV-3 ovarian; 118% in the assay with IGROV1 ovarian; 120% in the assay with OVCAR-3 ovarian; 121% in the assay on HS 578T breast. Moreover, the growth in the assay on NCI/ADR-RES ovarian was 106%.

`O=C(Nc1ccc(Br)cc1)c1ccc(Cl)c(Cl)c1`: the growth was 102% with SK-MEL-2 melanoma; 24% with EKVX NSCLC; 60.7% in the assay with SN12C renal; 59.1% with UO-31 renal; 107% with TK-10 renal; 18.1% with ACHN renal. In addition, the growth was 8.9% (active) with CAKI-1 renal; 65.7% with A498 renal; 1.53% (active) in the assay with CCRF-CEM leukemia; 23.3% in the assay on MOLT-4 leukemia; -6.3% (active) in the assay with RPMI-8226 leukemia; 89.3% in the assay on OVCAR-8 ovarian. Moreover, the growth was 72% in the assay with OVCAR-5 ovarian; 28.8% in the assay on OVCAR-4 ovarian; 63.7% with SK-OV-3 ovarian; 66.7% in the assay with IGROV1 ovarian; 16% in the assay on OVCAR-3 ovarian; 79.6% with HS 578T breast. In the assay with NCI/ADR-RES ovarian, the growth was 36.6%.

Regarding `COc1ccc(CC2c3cc(OC)c(OC)cc3CC[N+]2(C)CCC(=O)OCCCCCOC(=O)CC[N+]2(C)CCc3cc(OC)c(OC)cc3C2Cc2ccc(OC)c(OC)c2)cc1OC` (stereo not drawn), the growth in the assay with SK-MEL-2 melanoma is 98.7%; with EKVX NSCLC, 101%; with SN12C renal, 81.2%; with UO-31 renal it was 66.2%; in the assay on TK-10 renal it was 124%; in the assay with ACHN renal, 97.1%. Also, the growth was 87.4% in the assay with CAKI-1 renal; 66% in the assay on A498 renal; 94.1% with CCRF-CEM leukemia; 80.4% with MOLT-4 leukemia; 96.3% in the assay on RPMI-8226 leukemia; 96.5% with OVCAR-8 ovarian. The growth was 103% in the assay with OVCAR-5 ovarian; 89.8% in the assay with OVCAR-4 ovarian; 110% in the assay with SK-OV-3 ovarian; 102% with IGROV1 ovarian; 95.9% in the assay with OVCAR-3 ovarian; 93.4% in the assay on HS 578T breast. Moreover, in the assay on NCI/ADR-RES ovarian, the growth was 78.1%.

With `CCOC(=O)C1=C(C)NC(=S)NC1c1ccccc1` (stereo not drawn), the growth in the assay with SK-MEL-2 melanoma is 113%; in the assay with EKVX NSCLC, 97.6%; with SN12C renal it was 103%; in the assay with UO-31 renal, 76.4%; in the assay on TK-10 renal, 104%; with ACHN renal, 99.6%. The growth in the assay with CAKI-1 renal is 87.5%; in the assay with A498 renal it was 86.3%; in the assay on CCRF-CEM leukemia, 109%; in the assay with SR leukemia, 94.3%; in the assay with RPMI-8226 leukemia, 112%; in the assay on OVCAR-8 ovarian, 103%. Also, the growth is 101% in the assay on OVCAR-5 ovarian; 98.5% with OVCAR-4 ovarian; 114% with SK-OV-3 ovarian; 110% with OVCAR-3 ovarian; 98.9% in the assay on HS 578T breast; 109% in the assay on NCI/ADR-RES ovarian.
